Screening data (PubChem)
Sampled rows, rich in hits. Any-hit rate of the full collection: about 12%.
BAZ2B block: blocks human BAZ2B; AlphaScreen BAZ2B-H3K14Ac peptide displacement; Potency, µM (top dose mostly 114 µM), without a hit: at the highest dose activity change, negative = inhibition, hits mostly inhibitors; hit rate 4.4% among 360,000; AID 504333; also: % is scaled to controls: 0 for no effect and ±100 for the full control effect; nearly all actives have a fitted effect of over 60% in size
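Multi-concentration screen (max 110 uM) measuring displacement of acetylated histone H3 peptide from BAZ2B by AlphaScreen, using 50 nM protein, 50 nM peptide and 10 ug/mL streptavidin donor plus Ni-chelate acceptor beads.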
JMJD2A Tudor inh: blocks the human JMJD2A Tudor domain; hit rate 4.4% among 390,000; O75164; AlphaScreen JMJD2A-Tudor / H3K4me3 peptide binding; Potency, µM (top dose mostly 114 µM), for the others: at the highest dose activity change, negative = inhibition, hits mostly inhibitors; AID 504339; also: % is scaled to controls: 0 for no effect and ±100 for the full control effect; nearly all actives have a fitted effect of over 50% in size
G9a inh: inhibitors of human histone lysine methyltransferase G9a; Potency, µM (series often up to 102 µM), without a hit: top-dose activity, negative = inhibition, hits mostly inhibitors; G9a H3K9 monomethylation, AlphaScreen, 2 h; hit rate 8.8% among 350,000; also: % is scaled to controls: 0 for no effect and ±100 for the full control effect; nearly all actives have a fitted effect of over 75% in size
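Chemiluminescent proximity detection of H3K9 monomethylation, read after 10 min bead incubation in the dark. Reaction: 20 nM G9a, 500 nM biotin-H3K9 peptide, 20 uM SAM cofactor, 2 h, room temperature, following 15 min enzyme-compound preincubation.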
HP1b binding inh: HP1-beta chromodomain-methylated histone interaction inhibition; AID 540317; hit rate 0.56% among 390,000; P83916; Potency, µM (highest dose often 114 µM), inactives show at the highest dose activity change, negative = inhibition, most hits filed as inhibitors; AlphaScreen HP1-beta / biotin-H3K9me3 peptide binding; also: nearly all actives have a fitted effect of over 70% in size
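HP1-beta protein (50 nM final) preincubated 30 min at room temperature with biotinylated H3(1-18)K9me3 peptide (50 nM) in PBS pH 7.4, 0.01% Tween-20, then compound added for 30 min. AlphaScreen streptavidin donor/nickel chelate acceptor beads (10 ug/mL final), 30 min dark, luminescence read.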
Sfp PPTase inh: inhibitors of Bacillus subtilis Sfp phosphopantetheinyl transferase; Biochemical Sfp PPTase activity, qHTS; Q9F4F7; Potency, µM, without a hit: largest response in the series, negative = inhibition, most hits filed as inhibitors; hit rate 3.5% among 310,000;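 also: the enzyme is Sfp with the accession as filed and its product quenches rhodamine fluorescence; 0% = enzyme reaction without inhibitor and -100% = no enzyme wells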
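Sfp 15 nM + cpd, 15 min RT; start w/ rhodamine-CoA 5 uM, BHQ-2-YbbR 12.5 uM (final); 50 mM Hepes pH 7.6, 10 mM MgCl2, 0.01% NP-40, 0.01% BSA; read 525/598 nm at 0 and 30 min.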
TDP1 block: inhibitors of human tyrosyl-DNA phosphodiesterase TDP1 | Q9NUW8 | recombinant TDP1, AlphaScreen DNA substrate cleavage | Potency, µM (highest dose often 130 µM), for inactives: at the top dose activity change, negative = inhibition, hits mostly inhibitors | hit rate 0.28% among 350,000 | AID 485290; also: % is scaled to controls: 0 for no effect and ±100 for the full control effect; nearly all actives have a fitted effect of over 40% in size
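Signal: AlphaScreen proximity between streptavidin donor and anti-FITC acceptor beads on intact substrate. Reaction: Tdp1 1 nM, substrate 15 nM final, 5 min RT after 15 min compound preincubation.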
Active calls of the source: *; ? = inconclusive; . = no result given; ! = a repeat was not active; [ ] = dose if it differs, or a comment. Calls follow the shape of the dose curve; as a rule, active = well fitted curve in the direction sought with a large enough effect; inconclusive = small, poorly fitted or top-dose-only effect, or another doubt; inactive = no such curve, though single readings can be large; an effect the other way counts as inactive or inconclusive. Potency is read from the fitted curve at half-maximal effect.

SMILES	BAZ2B block	JMJD2A Tudor inh	G9a inh	HP1b binding inh	Sfp PPTase inh	TDP1 block
C=CCOC(=O)C1=C(C)NC(SCC(=O)Nc2ccc(C)c(Cl)c2)=C(C#N)C1c1ccco1 (stereo not given)	8%	-18%	-14%	33%	35µM*	3%
CN(C)CCCN(C(=O)c1ccco1)c1nc2ccc(F)cc2s1	.	-9%	?	25%	4%	2%
O=S(=O)(c1ccc(Cl)cc1)N1CCN(c2nc(-c3cccc(Br)c3)nc3ccccc23)CC1	.	-21%	.	21%	.	0%
COc1cc(C2NC(=O)NC(c3ccccc3)=C2C(C)=O)c(Br)c(Br)c1O (stereo not given)	-33%	-20%	.	-5%	-9%	.
OCCCNc1ncnc2oc(-c3ccccc3)c(-c3ccccc3)c12	-32%	-26%	-19%	6%	-17%	.
CCOc1ccc(OCC)c(NC(=O)CN2CCN(C(=O)c3ccco3)CC2)c1	8%	-2%[11.4 µM]	-8%[12.7 µM]	-25%	13%	2%
CCCCn1c(CN2CCN(c3cccc(Cl)c3)CC2)nc2c1c(=O)n(C)c(=O)n2C	?	-35%	-35%[59 µM]	16%	-24%	8%
CC1=NN(c2ccccc2)C(=O)/C1=C\C=C1/N(C)c2ccccc2C1(C)C	10µM*	32µM*	11µM*	?	-18%	8%
Cc1cc(C)c2c(c1)C1C=CCC1C(C(=O)O)N2 (stereo not given)	.	20µM*	.	20µM*	.	-8%
Cc1c(C(=O)O)sc2nc3n(c(=O)c12)CCC3	?	50µM*	40µM*	29%	-4%	14µM*
COC(=O)[C@@]1(Cc2ccc(OC)cc2)[C@H]2c3cc(C(=O)N(C)C)n(Cc4ccc(C)o4)c3C[C@H]2CN1C(=O)c1ccccc1	.	.	.	.	25µM*	9%
Cc1ccc2[nH]c(=O)c(CN(Cc3cccs3)C(=S)NCc3ccco3)cc2c1	-11%	0%	9%[59 µM]	-5%	50µM*	3%
Cn1c(CCC(=O)Nc2cc(S(C)(=O)=O)ccc2Cl)nc2cc(S(=O)(=O)N3CCOCC3)ccc21	79µM*	-14%	10µM*	6%	.	.
CCC(=O)N1c2ccccc2CC1C(=O)NCCCN1CCN(c2ccccc2)CC1 (stereo not given)	?	-28%	6%[59 µM]	4%	.	6%
CC1CCN(c2ccc(NC(=S)NC(=O)c3ccco3)cc2)CC1	8.9µM*	?	-40%[12.7 µM]	-7%	-6%	7%
CCC(C)(C)NC(=O)C(c1ccc(OC)cc1)N(C(=O)CCC(=O)Nc1cc(C)on1)c1ccc2c(c1)OCCO2 (stereo not given)	-9%	-13%	10%	35%	22%	10%
Brc1ccc(NC(c2ccccc2)c2ccncc2)cc1 (stereo not given)	71µM*	56µM*	?	17%	-9%	.
COc1cccc(N2C(=O)C(CC(=O)Nc3cccc(F)c3)N(C3CCCC3)C2=O)c1 (stereo not given)	-7%	-14%	?	23%	.	3%
COc1cc(NC(=O)C2=C(N3CCOCC3)/C(=C/c3ccc(Cl)cc3)CC2)cc(OC)c1OC	9%	-16%	13%	25%	?	6%
C[N+]1(C)[C@@H]2CC(OC(=O)C(O)(c3cccs3)c3cccs3)C[C@H]1[C@@H]1O[C@@H]12 (stereo not given in full)	.	.	-3%[12.7 µM]	.	7%	.
O=c1[nH]c(CN2CCN(CCO)CC2)nc2ccccc12	-2%	-8%	20%[59 µM]	40%	0%	0%
Cc1ccsc1CN1CCc2nc(N3CCN(c4ccccc4F)CC3)ncc2C1	-19%	-10%	-4%[12.7 µM]	33%	.	4%
CCOC(=O)C1CCCN(Cc2cccc(Oc3ccccc3)c2)C1 (stereo not given)	?	3.2µM*	79µM*	?	-15%	.
COc1cc(N2CCCC2)ccc1C=O	4%	-11%	5%	9%	4%	0%
CCN(CC)CCCN1C(=O)C(=O)/C(=C(/O)c2ccc(OC)c(Cl)c2)C1c1ccco1 (stereo not given)	3%	.	45µM*	.	?	1%
SMILES	BAZ2B block	JMJD2A Tudor inh	G9a inh	HP1b binding inh	Sfp PPTase inh	TDP1 block
CCOc1cc(N2CCOCC2)c(OCC)cc1NC(C)C(=O)N1CCN(CC)CC1 (stereo not given)	10µM*	0.35µM*	4µM*	?	35µM*	13µM*
Cn1c(=O)c([N+](=O)[O-])c(-n2ccnc2)c2ccccc21	-14%	-20%	?	7%	56µM*	-4%
C[C@H](CCC(=O)NCC(=O)O)C1CC[C@H]2[C@H]3C(C[C@H](O)[C@]12C)[C@@]1(C)CC[C@@H](O)C[C@H]1C[C@H]3O (stereo not given in full)	.	.	38%[59 µM]	.	14%	7%
COc1ccccc1C1CC(c2cccs2)=Nc2ccccc2S1 (stereo not given)	-35%	-34%	4%[12.7 µM]	1%	50µM*	4%
O=C(COc1ccc(Br)cc1)N1CCN(c2ccc([N+](=O)[O-])c(N3CCCCC3)c2)CC1	-13%	?	35µM*	-9%	11%	8%
O=S(=O)(c1ccc2ccccc2c1)N1CCN(C2CCN(Cc3ccccc3)CC2)CC1	28µM*	0.89µM*	5µM*	-46%	?	-2%
Cc1cccc2sc(N(CCCN(C)C)C(=O)COc3ccc(Cl)cc3)nc12	.	-26%	50µM*	10%	?	6%
CCOC(=O)c1nn(-c2ccc(OC)cc2)c(=O)c2c(NC(=O)Cc3ccccc3)scc12	.	-12%	.	.	.	-1%
Cc1ccccc1/C=C/C1=NCCN1	?	20µM*	30µM*	?	.	-7%
COc1ccc(C(=O)Nc2ccc3c(c2)n(C)c(=O)n3C)cc1OC	56µM*	-17%	-2%	31%	13%	2%
O=C(NCCc1ccccc1)C1CCN(Cc2ccccc2F)CC1	56µM*	2.5µM*	7.9µM*	25µM*	1%	-2%
S=C(N/N=C/c1ccc(Br)cc1)N1CCCCC1	7.9µM*	?	24%	11%	12%	5%
c1ccc2sc(N3CCN(Cc4nnnn4CC4CCCO4)CC3)nc2c1 (stereo not given)	.	-12%	28µM*	26%	-7%	6%
CCN1CCCC(OC(=O)c2cc(-c3ccc(C)cc3)nc3ccccc23)C1 (stereo not given)	.	18µM*	?	13%	4%	8%
CCOc1ccc(CNC(=O)c2cccc(NC(=O)C3=C(C)OCCS3)c2)cc1	50µM*	9%	?	27%	11%	10%
O=C1C2C(C(=O)N1/N=C/c1cc([N+](=O)[O-])ccc1O)C1C=CC2C12CC2 (stereo not given)	3%	-13%	5%	20%	1%	-2%
COc1ccc(-c2nc3ccccc3c(=O)n2Cc2ccco2)cc1COc1ccc(NC(C)=O)cc1	.	-21%	.	.	.	-4%
COc1cccc(NC2C=CS(=O)(=O)C2)c1 (stereo not given)	8%	-13%	-1%[59 µM]	21%	15%	-2%
COc1cccc(NC(=O)CN(C)C(=O)c2cc(-c3ccco3)nc3ccccc23)c1	79µM*	18µM*	50µM*	?	.	-13%[0.505 µM]
CC(C)c1nc2sc3c(N4CCCCC4)ncnc3c2c2c1CCCC2	1%	12%	13%[59 µM]	68%	.	3%
Clc1ccc(Cl)c(-c2nn3c(COc4ccccc4)nnc3s2)c1	5%	?	1.8µM*	?	14µM*	-2%
Cc1ccc2c(c1)CC[C@H]1CC(=O)CC[C@@]21C	.	.	-37%[2.33 µM]	.	21%	6%
O=S(=O)(Nc1nc2ccccc2nc1Cl)c1cccc(C(F)(F)F)c1	-15%	-14%	9%	-5%	21%	12%
O=C(CN1CCN(c2ccccc2)CC1)Nc1ccc2c(c1)OCCO2	-18%	-24%	-8%	2%	16%	-3%
c1ccc(CSc2ccc(-c3cccs3)nn2)nc1	-7%	2%	16µM*	27%	-5%	4%
Cc1cc2c(cc1S(=O)(=O)CCC(=O)Nc1cccc(C(F)(F)F)c1)OCC(=O)N2	1%	-24%	13%[0.0925 µM]	14%	7%	1%
